Laboratory results: the supplement of paper PMC11417369
± gives the standard deviation of the averaged measurements. The full ranking holds about 25,000 sequences; the median of “ln(normalized median fluorescence intensity)” is about 8.6, and the highest 2% start at about 10. The entries come from a sample that favours the highest values as a whole.

System: PfAP2-EXP AP2 domain (GST-tagged)
Assay: gcPBM binding intensity (ln(normalized median fluorescence intensity)); higher = stronger DNA binding
Procedure, shortened: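 Binding intensity values are the highest Masliner-normalised natural-log median intensity among replicate spots of either probe orientation. The binding step lasted 1 h in 1× PBS with 1% milk, 0.2 mg/ml BSA, 0.5% salmon testes DNA and 0.03% Triton X-100, using GST-tagged P. falciparum DNA-binding domains expressed in E. coli on an Agilent 4 × 180k array of primer-extended double-stranded 36-bp intergenic genomic probes plus negative controls. Alexa488 anti-GST antibody and a 488 nm scan detected bound protein.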

Sequence | gcPBM binding intensity (ln)
AACAGATAATATAAAAAAAAAAAAAAAAATAATTAA [GTGCAC_negctrl_site69] | 8.07 ± 0.53
TTCAAAATATATATTTGTACATATAGGATCTTTTTC [XGTACX_site4500] | 8.41 ± 0.45
CGTATGCAAGGAACCACACACACACCCATAAATGTA [CACACA_site749] | 8.51 ± 0.45
TAAAGAAATAAATACATACACACATATATATATATA [CACACA_site3363] | 10.2 ± 0.5
AATTGCATAATATATTCACACATTTTTAAGTGATAC [CACACA_site5679] | 8.38 ± 0.35
TATAATAAAATATTTTGTACGTATATTTTAATATTT [XGTACX_site2582] | 8.32 ± 0.45
ATTTCCTTGAATGTTGCATGCTGTATTTTAATTAAA [TGCATGCA_site280] | 9.88 ± 0.43
ACATGAATTTATATGTGTACTAACTATATTCTTAAA [XGTACX_site5966] | 8.27 ± 0.25
AATATTTTCTGTAATACTTCTTTTCAATTTATTTCG [CACACA_negctrl_site1390] | 8.76 ± 0.45
ATAAATAAATAAGTACATATATATATGTATATATAT [TGCATGCA_negctrl_site223] | 8.775 ± 0.021
TAAATAAAATACAAATGTACATAAATAATAAATATA [XGTACX_site1813] | 8.76 ± 0.41
ATGGTCTGTTAAAGATGTACTTTTTAAAAATAAACG [XGTACX_site2583] | 8.48 ± 0.25
AAAAAAAACAGACACACACACATACAAAATATATAT [CACACA_site1449] | 8.73 ± 0.47
AAACATATATACATATGTACATATATACATATATGT [XGTACX_site5779] | 8.4 ± 0.26
AAGGAATAATATAAAACACACACATAAATATAAATA [CACACA_site9115] | 8.68 ± 0.26
AGGTACTTTTTTAAAACACACATATAATAAATACAC [CACACA_site4730] | 8.84 ± 0.28
AAGAATATTATAAACACACACTTTATAAAGAATTAT [CACACA_site4241] | 8.51 ± 0.52
ATTTTGTTATGAAACACACACATATAAATATAAATA [CACACA_site7679] | 8.51 ± 0.3
ATCTTTTCATATTGCTGTACAAATTATTTTCATTCG [XGTACX_site492] | 9.05 ± 0.45
TTATACACAAAAAAAAAAATATATATATATATATAT [XGTACX_negctrl_site5] | 10.2 ± 0.61
ATTTATTTATTTATATGTACTTATATATGTATTTTC [XGTACX_site6269] | 8.85 ± 0.25
ATTATATATAAACACACACACATGCATGCACATATA [CACACA_site4237] | 10 ± 0.26
TTAAATATAATATTATGTACTAAATATTTTTTTATT [XGTACX_site6121] | 8.09 ± 0.37

Sequence | gcPBM binding intensity (ln)
ATGTTTATTTATTTATGTACTTATATATTTATATAT [XGTACX_site7924] | 8.78 ± 0.34
TAATATCTACATATATGTACATATATATATATATAT [XGTACX_site7979] | 9.94 ± 0.4
TGAAAAAATATAATTTGTACATATCAGGCAAAAATG [XGTACX_site1824] | 8.68 ± 0.38
CACAAAAATAGACACACACACATATAAATAAATATA [CACACA_site6598] | 8.62 ± 0.47
TATAATGAGGATAATAGTACATATGAATACAAAAAA [XGTACX_site3665] | 8.86 ± 0.45
TTAATATTAATTATATGTACATATAATATATATATA [XGTACX_site1757] | 9.18 ± 0.13
ATAAATAAATAAAAGCGTACATATATATAAAATATA [XGTACX_site8107] | 8.63 ± 0.27
TTTTTATATTCCCCCAGTACATATATAATAGTAGTA [XGTACX_site7927] | 10 ± 0.3
CTTACATAAAATATCACACACATAAAAAAACAATAT [CACACA_site1901] | 8.87 ± 0.39
ATATATATCTTTTGTGTGCACATATATATAATATAT | 8.97 ± 0.24
TGTATGTTTATTTATCGTACATATATATATATATAT [XGTACX_site7315] | 10.2 ± 0.18
TTATAATTTAATAAATGTACATAAATAATATACATA [XGTACX_site7271] | 8.26 ± 0.18
CACAATACTTTCATCACACATATATATATATATATA [CACACA_site4677] | 10.1 ± 0.28
ATATAAATATAAATATATATGTATAAATATAAATAT [CACACA_negctrl_site247] | 8.25 ± 0.47
TATATACATAAACACACACACACATATATATATATA [CACACA_site8707] | 10.2 ± 0.29
ATATATATATATATATGTACTTAAAAAATATATACA [XGTACX_site8952] | 10.2 ± 0.53
GTAGTAATAAATCTAGTGCATTATATATAACAAAAA [GTGCAC_site9803] | 8.81 ± 0.3
AGAGGCCAGCTTTCTCTTCTAAACATGTACAAAAAT [GTGCAC_negctrl_site98] | 8.63 ± 0.49
TATATAAAAATCAATTGTACTTTTTTTTTTTTTTTT [XGTACX_site7327] | 8.52 ± 0.16
ATTTATTATATATACACACATACATATATATATATA [CACACA_site2159] | 9.91 ± 0.42
ATAATATTAGTAAACACACTCAAATTATATATGATA [CACACA_site5721] | 8.28 ± 0.59
AAAATTAAATTATAAGCACACACATATATATATATA [CACACA_site9105] | 10.2 ± 0.52
TTTGTAACTTCTTTCACACATATATATATATATATA [CACACA_site5603] | 10.3 ± 0.47

Sequence | gcPBM binding intensity (ln)
TCTCTAACTTTTAATACACACAAATAAATAAATAAA [CACACA_site6245] | 8.47 ± 0.35
TAGCGTACATTTCATTGTAATCATAAAAAATAAAGA [CACACA_negctrl_site447] | 8.56 ± 0.49
ATAACAAAATAATAATGTACGTATAAATATAATTTA [XGTACX_site6049] | 8.57 ± 0.4
TATTTCATATGAAGAAGTACTATTAATAATTTCCTT [XGTACX_site6587] | 8.3 ± 0.28
TAATGATAAATACATACACACAAAAAATGATATATA [CACACA_site7258] | 8.6 ± 0.32
TTACTACTATATTATACACACATATATTTATTTATA [CACACA_site7274] | 8.7 ± 0.4
ATATATTTATTATTAGGTACACATATATATATATAT [XGTACX_site5045] | 10.2 ± 0.54
ATATATATATATATATGTACATATTTTTGTTTGATG [XGTACX_site51] | 10.2 ± 0.81
TATATATATTATATATGTACATATTATATATATATA [XGTACX_site7300] | 9.46 ± 0.17
ATATATATATATATATGTACATATTTTATTTAATTT [XGTACX_site1807] | 10.2 ± 0.28
AATATATACATACATACATGCATACATATATATAAC [TGCATGCA_site371] | 8.73 ± 0.23
AAAGGATATAGACACACACACACATATATATATATA [CACACA_site2200] | 10.2 ± 0.14
TAACTTCAAAAATCTTGTACATAAATATATAAAACA [XGTACX_site8574] | 8.53 ± 0.44
AATTAATGGTTAAAGGTGCACAATACATATATTACA [GTGCAC_site9943] | 9.57 ± 0.45
TTTTTAATTTACTGTCATAGGTACCTTAACTTATCA [CACACA_negctrl_site1664] | 8.72 ± 0.49
TTTAAAAAATTATATTCACACACATACACATATATA [CACACA_site8076] | 8.51 ± 0.59
TATAATATATACAAATGTACATATATATATATATAT [XGTACX_site4559] | 10.2 ± 0.42
TATACATATACATATACACACACACCCATAAATAAA [CACACA_site8372] | 9.05 ± 0.38
TAGATACATACACGCACACACATATATAAATAAATA [CACACA_site6157] | 8.69 ± 0.49
AAATTTCAATAATCTACACACATAAAAAAACAAAAG [CACACA_site1702] | 8.82 ± 0.52
AGAAAAGAGAGAAAAACATGCACATGATATTATAAA [TGCATGCA_site120] | 8.62 ± 0.53
GGAAAAACCATTCGCACACACACATAATATATAATA [CACACA_site1424] | 8.66 ± 0.47
AGGATACACGGACACACACACATATATATATATATA [CACACA_site4654] | 10.2 ± 0.28

Sequence | gcPBM binding intensity (ln)
ATAATATCTTTATGTGTGCACATATATATATATATA | 10.1 ± 0.38
TACAGACATACATACACACATACATACAGACATACA [CACACA_site1941] | 8.66 ± 0.26
TTTTTTAAATTTAAAGTGCATTATTATATATTTGTA | 8.65 ± 0.15
ATAATATAATATATATGTACACATCCTTTTTGTGTA [XGTACX_site2879] | 8.62 ± 0.4
ACTTTACAATATATATGTACATATTAATAAACATAT [XGTACX_site3689] | 8.74 ± 0.42
AAGAAAAAAAAAAAAACACACATATATTTATTTATA [CACACA_site7042] | 8.06 ± 0.47
ATATAAATAAAGAAATATATATATATATATATATAT [GTGCAC_negctrl_site668] | 10.2 ± 0.88
AACTTACTTGGACATACACACATATAGATTTATATA [CACACA_site7412] | 8.84 ± 0.3
ATATATATATATATATATATATATATATATAAGTGG [XGTACX_negctrl_site90] | 9.94 ± 0.35
TAATATTTATTCTATTGTACATAAAATATATATATA [XGTACX_site7132] | 9.225 ± 0.078
CAAGAAAAGAAACACACACACATATATATATATATA [CACACA_site3881] | 10.1 ± 0.26
ATATATATATAATGTAGTACTATTTAATAATAAGCC [XGTACX_site1263] | 9.775 ± 0.078
ATATTTTATACTTGCACACAAAATATATTAAAATGG [CACACA_site5139] | 8.47 ± 0.4
AAAAAAAAAAAACACACACACACACCCATACATACA [CACACA_site707] | 8.65 ± 0.56
TATATATATATATATGTACACACATATATACCTTTC [CACACA_site8854] | 10.2 ± 0.26
ATATCCTACTTCTAGTGTACATATATGGACTGATGA [XGTACX_site3683] | 8.87 ± 0.35
TTACACATACATATGTGGGAAAATATTGCTACATAT [CACACA_negctrl_site463] | 8.57 ± 0.49
TATTATTTTTTAAATTGTACAATAAATTATAAAAGG [XGTACX_site1162] | 8.41 ± 0.39
TATTTTACTTTAAAAATGGAAAAAAAAAAGAATATT [CACACA_negctrl_site1360] | 8.38 ± 0.47
TTTTTTTTTTGATGTTGTACATATATATTATATATA [XGTACX_site6377] | 8.55 ± 0.41
